Among the data in PubChem BioAssay are growth inhibition, inhibition and outcome values, retold here.

Assay [1] in a line: antimalarial activity against Dd2 strain (AID 2302;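 active = growth inhibition above 50% at the single 2 µM test dose, taken to imply half-maximal potency below 2 µM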;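 also: 0% = DMSO untreated growth and 100% = chloroquine plus artemisinin killed control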). Particulars: P. falciparum Dd2 in RBCs, LDH growth readout, 72 h; at 2 µM; hits give high values.
Assay [2] in a line: HepG2 cytotoxicity, primary screen, cytotoxicity control for P. falciparum antimalarial project, cell-based, ATP luminescence (AID 2303;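 active = inhibition above 50%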;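 also: 0% = DMSO wells and 100% = digitonin-killed cells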). Particulars: HepG2 viability, 24-48 h, at 10 µM, hits give high values.
Assay [3] has as its target L-lactate dehydrogenase (Plasmodium falciparum (isolate CDC / Honduras)) (UniProt Q27743). In words: PfLDH activity inhibition – cell lysate, 3D7 strain, counter-screen for P. falciparum growth inhibition project (AID 2304).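 Also: 0% = vehicle and 100% = reference inhibitor.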 Particulars: P. falciparum 3D7 crude extract, LDH APAD/NBT absorbance; at 2 µM; hits give high values.
Assay [4] in a line: inhibition of 3D7 malaria parasite growth – strain 3D7 (AID 2306).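 Also: 0% = DMSO wells and 100% = chloroquine plus artemisinin control wells.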 The conditions noted are these: P. falciparum 3D7 erythrocytic growth, LDH absorbance, 72 h; at 2 µM; hits give high values.
The target in assay [5] is Calcium-dependent protein kinase 1 (Plasmodium falciparum (isolate 3D7)) (UniProt P62344). The assay can be described thus: PfCDPK1 kinase inhibitors, biochemical, TCAMS library (AID 1159585; cut-off not given, nearly all actives have IC50 up to about 0.98 µM;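 also: inhibitors leave more ATP so luminescence rises with inhibition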). Particulars: recombinant PfCDPK1, Kinase-Glo ATP depletion luminescence. On the technique in general: Kinase-Glo reads ATP consumption through a luciferase reaction.
Assay [6] concerns the target Plasmodium falciparum protein kinase 6 (PK6, PF3D7_1337100) (UniProt Q8IDW1). In words: PfPK6 kinase inhibitors, biochemical, TCAMS library (AID 1159586). Particulars: recombinant PfPK6, Kinase-Glo ATP depletion luminescence.
Assay [7] concerns the target Protein kinase 7 (PK7), Plasmodium falciparum 3D7 (PF3D7_0213400) (UniProt Q7YTF7). In words: inhibition of Plasmodium PK7 catalytic activity – biochemical, TCAMS antimalarial set, Kinase-Glo luminescence (AID 1159587). The conditions noted are these: recombinant PfPK7, Kinase-Glo ATP depletion luminescence.
The target of assay [8] is Calcium-dependent protein kinase 4 (Plasmodium falciparum (isolate 3D7)) (UniProt Q8IBS5). The assay can be described thus: PfCDPK4 kinase inhibitors, biochemical, TCAMS library (AID 1159588; cut-off not given, nearly all actives have IC50 up to about 0.91 µM). Particulars: recombinant PfCDPK4, Kinase-Glo ATP depletion luminescence.

The structures appear in SMILES notation. Where “and” joins values, the source holds several entries; their conditions need not be identical. Equal values may be shown once. A number with no mark means an inactive call. For some of these results: Measured potencies and affinities stand elsewhere. Calls of active or inactive are those of the source. Unless noted, no rule for the calls is given here.

Plasmodium falciparum protein kinase 6 (PK6, PF3D7_1337100), sequence (Q8IDW1 1-305): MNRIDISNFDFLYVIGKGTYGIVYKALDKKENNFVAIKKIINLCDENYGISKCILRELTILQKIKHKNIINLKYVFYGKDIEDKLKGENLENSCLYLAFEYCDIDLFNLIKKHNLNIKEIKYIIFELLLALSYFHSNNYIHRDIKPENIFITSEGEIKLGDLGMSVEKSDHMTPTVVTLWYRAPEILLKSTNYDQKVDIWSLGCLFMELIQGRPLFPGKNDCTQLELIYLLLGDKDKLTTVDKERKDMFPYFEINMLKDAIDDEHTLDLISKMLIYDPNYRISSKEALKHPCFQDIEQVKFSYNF
L-lactate dehydrogenase (Plasmodium falciparum (isolate CDC / Honduras)), sequence (Q27743 whole entry, looked up): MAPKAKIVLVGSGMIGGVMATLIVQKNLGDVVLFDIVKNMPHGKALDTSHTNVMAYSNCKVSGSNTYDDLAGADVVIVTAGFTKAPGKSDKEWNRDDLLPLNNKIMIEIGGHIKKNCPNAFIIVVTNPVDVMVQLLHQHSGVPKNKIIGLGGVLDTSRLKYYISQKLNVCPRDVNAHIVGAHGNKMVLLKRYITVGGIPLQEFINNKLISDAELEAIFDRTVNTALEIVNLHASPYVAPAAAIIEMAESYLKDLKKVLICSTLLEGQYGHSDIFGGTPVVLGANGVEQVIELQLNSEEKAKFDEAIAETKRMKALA
Calcium-dependent protein kinase 1 (Plasmodium falciparum (isolate 3D7)), sequence (P62344 whole entry, looked up): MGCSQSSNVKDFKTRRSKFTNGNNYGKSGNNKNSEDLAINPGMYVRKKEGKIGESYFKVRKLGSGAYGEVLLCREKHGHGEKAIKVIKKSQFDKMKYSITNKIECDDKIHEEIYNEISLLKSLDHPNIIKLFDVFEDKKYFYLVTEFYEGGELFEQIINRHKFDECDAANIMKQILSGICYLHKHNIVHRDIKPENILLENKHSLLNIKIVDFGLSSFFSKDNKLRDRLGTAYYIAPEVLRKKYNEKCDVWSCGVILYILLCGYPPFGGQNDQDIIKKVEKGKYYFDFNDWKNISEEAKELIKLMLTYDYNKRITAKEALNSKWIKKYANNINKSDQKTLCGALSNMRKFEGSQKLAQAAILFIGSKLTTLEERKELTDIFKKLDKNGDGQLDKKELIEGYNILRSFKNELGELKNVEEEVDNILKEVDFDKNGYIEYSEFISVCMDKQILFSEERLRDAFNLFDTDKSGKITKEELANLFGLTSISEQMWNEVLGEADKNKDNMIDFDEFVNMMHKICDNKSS
Protein kinase 7 (PK7), Plasmodium falciparum 3D7 (PF3D7_0213400), sequence (Q7YTF7 1-343): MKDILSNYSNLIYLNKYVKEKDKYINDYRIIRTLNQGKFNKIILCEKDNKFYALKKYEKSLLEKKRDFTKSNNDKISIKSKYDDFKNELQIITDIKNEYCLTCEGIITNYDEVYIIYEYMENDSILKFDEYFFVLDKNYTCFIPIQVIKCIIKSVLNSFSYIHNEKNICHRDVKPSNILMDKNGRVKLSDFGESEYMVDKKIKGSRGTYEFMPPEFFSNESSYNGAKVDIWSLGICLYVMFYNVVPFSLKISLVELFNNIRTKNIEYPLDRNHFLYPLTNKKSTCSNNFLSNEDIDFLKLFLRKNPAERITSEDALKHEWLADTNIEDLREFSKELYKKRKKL
Calcium-dependent protein kinase 4 (Plasmodium falciparum (isolate 3D7)), sequence (Q8IBS5 whole entry, looked up): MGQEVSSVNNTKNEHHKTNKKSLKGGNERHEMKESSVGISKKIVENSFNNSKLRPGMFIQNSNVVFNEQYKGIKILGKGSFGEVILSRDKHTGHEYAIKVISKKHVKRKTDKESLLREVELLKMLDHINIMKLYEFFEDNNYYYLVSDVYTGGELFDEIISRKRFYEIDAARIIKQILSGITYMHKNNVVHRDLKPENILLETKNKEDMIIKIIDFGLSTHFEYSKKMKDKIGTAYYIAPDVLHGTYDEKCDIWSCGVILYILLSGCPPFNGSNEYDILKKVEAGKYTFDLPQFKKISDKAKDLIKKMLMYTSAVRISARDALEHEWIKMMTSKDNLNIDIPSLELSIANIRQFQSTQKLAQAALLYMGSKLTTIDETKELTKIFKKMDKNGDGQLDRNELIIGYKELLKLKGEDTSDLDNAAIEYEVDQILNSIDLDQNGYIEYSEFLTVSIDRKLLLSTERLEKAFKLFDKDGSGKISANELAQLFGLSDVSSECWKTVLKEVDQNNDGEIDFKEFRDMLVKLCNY

Usually inhibition stands for the change of the read-out against control, counted positive when it falls. As to `Cc1[nH]c2ccc(O)cc2c1C1CCN(CC2CCN(C(=O)/C=C/c3ccc(Cl)c(Cl)c3)CC2)CC1`, the growth inhibition in assay [1] and in assay [4] was 99% (active) in each case. The figures for the inhibition in assay [2] and in assay [3] were 23% and -13%, respectively. Further, the result in assay [5], in assay [6], in assay [7] and in assay [8] was inactive.
With `O=C(/C=C/c1ccc(Cl)c(Cl)c1)NC1CCC(N2CCC(c3c[nH]c4ccccc34)CC2)CC1` (centres undefined), the growth inhibition was 69% (active) in assay [1] and 100% (active) in assay [4]. In addition, the figures for the inhibition in assay [2] and in assay [3] were 41% and 7%, respectively. Besides, the outcome in assay [5], in assay [6], in assay [7] and in assay [8] was inactive.
Regarding `CC[C@H]1CN2CC[C@H]1C[C@@H]2[C@@H](O)c1ccnc2ccccc12`, the growth inhibition was 20% in assay [1] and 98% (active) in assay [4]. Besides, the inhibition in assay [2] was 10%; in assay [3] it was -4%. Also, the outcome in assay [5], in assay [6], in assay [7] and in assay [8] was inactive.
As to `COCCSc1ccc(CC(C)NCC(O)c2cccc(Cl)c2)cc1` (centres undefined), the growth inhibition in assay [1] was 73% (active); in assay [4], 97% (active). Further, the inhibition in assay [2] is 2%; in assay [3], -1%. The outcome in assay [5], in assay [6], in assay [7] and in assay [8] was inactive.
As to `O=C(CSc1ccc(Cl)cc1)NC1CCC(CN2CCC(c3c[nH]c4ccccc34)CC2)CC1` (centres undefined), the growth inhibition in assay [1] is 21%; in assay [4], 95% (active). In addition, the inhibition was 41% in assay [2] and -3% in assay [3]. The result in assay [5], in assay [6], in assay [7] and in assay [8] was inactive.
With `O=C(NC1CCC(CN2CCC(c3c[nH]c4ccccc34)CC2)CC1)c1cc(-c2ccccc2Cl)n(-c2cccc(Cl)c2)n1` (centres undefined), the growth inhibition in assay [1] was 24%; in assay [4] it was 95% (active). Also, the inhibition in assay [2] was 58% (active); in assay [3], 4%. Besides, the outcome in assay [5], in assay [6], in assay [7] and in assay [8] was inactive.
Regarding `NC(=O)c1ccc2[nH]cc(C3CCN(CC4CCC(NC(=O)/C=C/c5ccc(Cl)c(Cl)c5)CC4)CC3)c2c1` (centres undefined), the growth inhibition in assay [1] is 26% and 32%; in assay [4] it was 101% (active) and 100% (active). For the same compound, the inhibition in assay [2] was 11% and -1%; in assay [3], 5% and -8%. Besides, the outcome in assay [5], in assay [6], in assay [7] and in assay [8] was inactive.
As to `Cc1ccc(/C=C/C(=O)NC2CCC(CN3CCC(c4c[nH]c5ccccc45)CC3)CC2)cc1` (centres undefined), the growth inhibition in assay [1] is 66% (active) and 69% (active); in assay [4], 101% (active). Besides, the inhibition in assay [2] is 32% and 41%; in assay [3], -2% and 3%. In addition, the result in assay [5], in assay [6], in assay [7] and in assay [8] was inactive.
As for `COc1ccc2[nH]cc(C3C[C@H]4CC[C@@H](C3)N4CCC3CCN(C(=O)/C=C/c4ccc(Cl)c(Cl)c4)CC3)c2c1` (some centres undefined), the figures for the growth inhibition in assay [1] and in assay [4] were 80% (active) and 101% (active), respectively. Moreover, the inhibition is 38% in assay [2] and 5% in assay [3]. Also, the result in assay [5], in assay [6], in assay [7] and in assay [8] was inactive.
Consider `Cc1cc(NC(=O)[C@@H](Nc2ccc(C#N)c3ccccc23)C2CCCCC2)ccc1F`, for which the growth inhibition in assay [1] was 83% (active); in assay [4] it was 95% (active). Moreover, the inhibition in assay [2] was 10%; in assay [3], 0%. Besides, the result in assay [5], in assay [6], in assay [7] and in assay [8] was inactive.
Take `O=C(CCc1ccc(Cl)cc1Cl)NC1CCC(CN2CCC(c3c[nH]c4ccccc34)CC2)CC1` (centres undefined): the growth inhibition was 4% and 45% in assay [1]; 97% (active) and 100% (active) in assay [4]. The inhibition is 33% and 44% in assay [2]; -4% and 2% in assay [3]. For the same compound, the outcome in assay [5], in assay [6], in assay [7] and in assay [8] was inactive.
Regarding `CC(Cc1ccc(OCc2ccc(CCN(C)C)cc2)cc1)NCCc1cccc(Cl)c1` (centres undefined), the figures for the growth inhibition in assay [1] and in assay [4] were 78% (active) and 100% (active), respectively. In addition, the inhibition was 42% in assay [2] and 5% in assay [3]. In addition, the result in assay [5], in assay [6], in assay [7] and in assay [8] was inactive.
`Cc1ccc(CC(C)NCC(O)c2cccc(C(F)(F)F)c2)c(C)c1` (centres undefined): the growth inhibition in assay [1] and in assay [4] was 99% (active) each time. For the same compound, the inhibition in assay [2] is 3%; in assay [3], -1%. Further, the result in assay [5], in assay [6], in assay [7] and in assay [8] was inactive.
`Cc1[nH]c2ccc(O)cc2c1C1CCN(CC2CCC(NC(=O)/C=C/c3c(Cl)cccc3Cl)CC2)CC1` (centres undefined): the growth inhibition in assay [1] was 93% (active); in assay [4], 103% (active). Moreover, the inhibition is 25% in assay [2] and -3% in assay [3]. For the same compound, the outcome in assay [5], in assay [6], in assay [7] and in assay [8] was inactive.
In the case of `Cc1csc(NC2=NCCN2)n1`, the growth inhibition in assay [1] is 1%; in assay [4], 99% (active). Further, the inhibition in assay [2] is 10%; in assay [3], 0%. Also, the result in assay [5], in assay [6], in assay [7] and in assay [8] was inactive.
Consider `CC[C@H]1CN2CC[C@@H]1C[C@H]2[C@H](O)c1cc(N2CCC(c3ccccc3)CC2)nc2ccc(OC)cc12`, for which the growth inhibition is 98% (active) in assay [1] and 99% (active) in assay [4]. For the same compound, the inhibition in assay [2] was 45%; in assay [3], -5%. In addition, the outcome in assay [5], in assay [6], in assay [7] and in assay [8] was inactive.
For `CC[C@H]1CN2CC[C@H]1C[C@@H]2[C@@H](O)c1cc(Cl)nc2ccc(OC)cc12`, the growth inhibition was 82% (active) in assay [1] and 98% (active) in assay [4]. Moreover, the results for the inhibition in assay [2] and in assay [3] were -9% and -2%, respectively. Also, the outcome in assay [5], in assay [6], in assay [7] and in assay [8] was inactive.
Consider `CC(=O)C1(c2ccccc2)CCN(CCC2(c3ccc(Cl)c(Cl)c3)CN(C(=O)C3CCCC3)CCO2)CC1` (centres undefined), for which the growth inhibition in assay [1] is 70% (active); in assay [4] it was 88% (active). Further, the inhibition in assay [2] was 11%; in assay [3] it was 1%. Further, the outcome in assay [5], in assay [6], in assay [7] and in assay [8] was inactive.
Consider `CC[C@H]1CN2CCc3cc(OC)c(OC)cc3[C@@H]2C[C@@H]1C[C@H]1NCCc2c1cc(OC)c(O)c2I`, for which the growth inhibition in assay [1] and in assay [4] was 101% (active) each time. The results for the inhibition in assay [2] and in assay [3] were 54% (active) and -4%, respectively. Besides, the outcome in assay [5], in assay [6], in assay [7] and in assay [8] was inactive.
On to `C[C@H](Cc1ccc(OCCCCCCOc2ccccc2)cc1)NC[C@@H](O)c1cc(Br)no1`, for which the figures for the growth inhibition in assay [1] and in assay [4] were 70% (active) and 94% (active), respectively. Also, the inhibition in assay [2] is 21%; in assay [3], 5%. For the same compound, the outcome in assay [5], in assay [6], in assay [7] and in assay [8] was inactive.
With `c1ccc2c(NCCCCCCNc3c4c(nc5ccccc35)CCCC4)c3c(nc2c1)CCCC3`, the growth inhibition was 51% (active) in assay [1] and 100% (active) in assay [4]. In addition, the results for the inhibition in assay [2] and in assay [3] were 90% (active) and 3%, respectively. In addition, the outcome in assay [5], in assay [6], in assay [7] and in assay [8] was inactive.
For the compound `CN(c1cc(NC(=O)c2ccc(F)cc2)ccn1)C1CCN(Cc2cccc(F)c2)CC1`, the growth inhibition in assay [1] was 97% (active); in assay [4], 100% (active). Further, the values for the inhibition in assay [2] and in assay [3] were 13% and 5%, respectively. Moreover, the outcome in assay [5], in assay [6], in assay [7] and in assay [8] was inactive.
On to `CC[C@H]1CN2CC[C@@H]1C[C@H]2[C@H](O)c1cc(N2CCOCC2)nc2ccc(OC)cc12`, for which the growth inhibition in assay [1] and in assay [4] was 99% (active) throughout. The inhibition in assay [2] was 10%; in assay [3] it was 3%. The outcome in assay [5], in assay [6], in assay [7] and in assay [8] was inactive.
